# From PubChem BioAssay AID411 (National Center for Advancing Translational Sciences (NCATS), 2006)
# The whole screen tested about 72,000 compounds, of which about 1,600 (2.2%) were called active. For the sample, actives were picked, then their nearest neighbours and some compounds at random. Values without a mark were called inactive. Calls come from the whole dose curve; as a rule, active = well fitted inhibition curve with a large enough effect; inconclusive = small, poorly fitted or top-dose-only effect; inactive = flat fitted curve, though single readings scatter.
# Biological target: Luciferin 4-monooxygenase (Photinus pyralis) (UniProt P08659)
# Experiment: qHTS Assay for Inhibitors of Firefly Luciferase; note: nearly all actives have a fitted effect of over 40% in size
# Details: purified firefly luciferase, luminescence, 8 min; series mostly up to 57.1 µM; activity change, negative = inhibition: at the top concentration
# Outline: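 Inhibition of light generation by firefly luciferase from ATP and luciferin was profiled with concentration-response curves per sample, ATP held at 10 uM within the enzyme's linear range. Plates were read by luminescence after an 8-minute ambient incubation.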
# % is set by controls: 0 for no effect and ±100 for the full control effect; potency is the fitted concentration of half-maximal effect.
# Chain of Luciferin 4-monooxygenase (Photinus pyralis) (P08659 whole entry, looked up): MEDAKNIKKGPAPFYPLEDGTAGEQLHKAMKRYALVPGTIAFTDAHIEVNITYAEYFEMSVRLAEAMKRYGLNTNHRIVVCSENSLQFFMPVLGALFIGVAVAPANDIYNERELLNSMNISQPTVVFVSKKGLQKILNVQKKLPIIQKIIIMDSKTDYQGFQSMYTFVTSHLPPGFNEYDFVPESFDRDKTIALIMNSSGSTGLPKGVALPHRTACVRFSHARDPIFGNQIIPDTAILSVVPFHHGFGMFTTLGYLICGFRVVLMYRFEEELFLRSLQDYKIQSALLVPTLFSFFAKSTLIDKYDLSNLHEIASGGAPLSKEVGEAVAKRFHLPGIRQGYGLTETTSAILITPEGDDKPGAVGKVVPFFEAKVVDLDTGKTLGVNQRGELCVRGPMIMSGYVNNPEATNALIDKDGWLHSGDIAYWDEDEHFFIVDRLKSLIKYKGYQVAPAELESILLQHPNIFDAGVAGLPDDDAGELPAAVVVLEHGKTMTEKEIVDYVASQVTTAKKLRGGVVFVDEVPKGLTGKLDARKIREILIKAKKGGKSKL
SMILES,"activity change, negative = inhibition",Potency
O=C(c1cc(-c2cccc(O)c2)on1)N1CCc2ccccc2C1,-5.32%,
CCCCSc1nnc(-c2ccc(C)cc2)o1,,15.8 µM (active)
CC(C)CCNC(=O)C(C)N(C(=O)Cn1nnc(-c2ccc(F)cc2)n1)C1CCCC1 (stereo not given),0.388%,
NC(=O)c1ccccc1NC(=O)c1ccccc1F,-5.12%,
COC(=O)c1ccc(NC(=O)C(C)N2C(=O)c3ccccc3C2=O)cc1 (stereo not given),-1.71%,
O=C(OC1CCOC1=O)c1ccc(-c2nc3ccccc3s2)s1 (stereo not given),,2.51 µM (active)
COCCCNC(=O)CSc1nc2ccc(N3CCOCC3)cc2c(=O)n1CCc1ccccc1,0.796%,
Cc1cc(NC(=O)c2cc(-c3cccs3)on2)nn1Cc1ccc(Cl)cc1,4.95%,
COc1ccc(NC(=O)c2ccc(OC)cc2)cc1,,2 µM (active)
COc1ccc(OC)c(C(=O)CSc2nnc(-c3cccs3)o2)c1,5.15%,
O=C(c1csnn1)N1CCC[C@@]2(CCN(c3cccc(-c4ccccc4)c3)C2)C1,0.28% [at 11.4 µM],
COc1ccc(-c2nc3n(c2Br)CCC3)cc1,,12.6 µM (active)
COc1ccc(C2CC(c3ccccc3)Nc3ncnn32)cc1 (stereo not given),2.52%,
CC(C)c1nc(-c2ccccn2)no1,-1.32%,
O=S(=O)(NCCNS(=O)(=O)c1ccccc1)c1ccccc1,-2.34%,
COc1ccc(-n2c(C)cc(C(=O)CSc3nnc(-c4cccs4)o3)c2C)cc1,0.123%,
Cc1nc2cnc(Nc3ccccc3)nc2n(Cc2ccc(F)cc2)c1=O,-0.327% [at 11.4 µM],
O=C(C1CCN(S(=O)(=O)Cc2ccccc2)CC1)N1CCCc2ccccc21,0.549%,
CC(=O)N1CCN(C(=O)c2cccc(S(=O)(=O)Nc3ccc(C)cc3)c2)CC1,-0.426%,
CN(C(=O)c1ccccn1)c1nnc(-c2ccccn2)s1,,10 µM (active)
Cc1nn(Cc2ccccc2)c(Cl)c1C(=O)OC1CCOC1=O (stereo not given),0.69%,
O=C(c1cccs1)N1CCC(c2nc3ccccc3s2)CC1,-2.55%,
COc1ccc(OCC(=O)OCCN(C)C)cc1,-3.76% [at 25.5 µM],
COc1ccc(-c2cn3ccsc3n2)cc1,,3.98 µM (active)
COc1ccc(-c2cc3ccc(OCc4nn[nH]n4)cc3oc2=O)cc1,,3.16 µM (active)
CCOc1ccc(NCCC(=O)c2ccc3c(c2)OCO3)cc1,-2.15%,
CN(c1nc2ccccc2n2c(-c3ccco3)nnc12)S(=O)(=O)c1ccccc1,2.29%,
CCOC(=O)c1c(C)[nH]c(C(=O)COc2ccc3c(c2)OCO3)c1C,0.677%,

SMILES,"activity change, negative = inhibition",Potency
Cc1nn2c3cc(N4CCOCC4)ccc3nc2c2ccccc12,,2 µM (active)
C(=C\c1ccccc1)/CSc1nnc(-c2cccnc2)n1Cc1ccco1,-0.262%,
O=C(Nc1cccnc1)c1noc2c1CCCCC2,,12.6 µM (active)
CCOC(=O)c1[nH]c2ccc(OC)cc2c1NC(=O)N1CCOCC1,2.51%,
O=C(Nc1ncccn1)c1cccs1,1.5%,
C=CCn1c(SCn2nnc3ccccc3c2=O)nnc1-c1ccc(Cl)cc1,-0.689%,
O=C1CCCC2=C1C(c1cccs1)n1nc(SCc3ccccc3)nc1N2 (stereo not given),1.99%,
O=S(=O)(c1ccc(Sc2nnc3ccccn23)nc1)N1CCOCC1,4.43%,
COC(=O)c1[nH]c2ccccc2c1NS(=O)(=O)c1ccc(OC)cc1OC,2.42%,
CCCOC(=O)Nc1ccccc1C(N)=O,1.94%,
Cc1nc2cnc(N3CCN(C)CC3)nc2n(CCC#N)c1=O,0.64% [at 11.4 µM],
COc1ccccc1N1CCN(C(=O)c2cc(-c3ccc(Br)cc3)on2)CC1,1.91%,
O=C(c1cc(-c2ccccc2O)on1)N1CCCC1,-20.8%,
CN(c1ccc(C(=O)NCCC2=CCCCC2)cc1)S(C)(=O)=O,-27%,
CCN(CC)C(=O)CCC(=O)Nc1ccc(C(=O)OC)cc1,1.03%,
Cc1cc(C)c2c(n1)nn1c(N3CCOCC3)cc(C)nc21,1.01%,
O=C(Oc1ccc(-c2nc(-c3ccccn3)no2)cc1)c1ccccc1,,2.51 µM (active)
CCOC(=O)NCc1ccc2c(c1)OCO2,-1.41%,
O=C(O)c1ccc(NC(=O)c2cccs2)cc1,1.11%,
COc1ccc(C(=O)N2CCC[C@@]3(CCN(C(=O)NC(C)C)C3)C2)cc1,-0.0908% [at 11.4 µM],
COc1ccc(OC)c(N=Cc2c(O)[nH]c3ccccc23)c1,-1.73%,
CCOC(=O)c1cc2cc(-c3c(C(=O)OCC)oc4cc(O)cc(O)c4c3=O)ccc2o1,-2.54%,
O=C(Oc1ccccc1)c1ccc2nccnc2c1,-17.8%,
Cc1ccc(NC(=O)c2cc(-c3ccc(C)o3)nc3ccccc23)nc1,,12.6 µM (active)
Cn1cccc1Cc1nnc(SCC(=O)NCc2ccc3c(c2)OCO3)n1CCc1ccccc1,0.771%,
Cn1c(=NC(=O)c2cnccn2)sc2ccccc21,,12.6 µM (active)
c1coc(-c2nc3nc4ccccc4n3nc2-c2ccco2)c1,2.85%,
